Test results as given in PubChem BioAssay (EPA / NIEHS).
The source made the active and inactive calls. How the source made its calls: active means hit-call score of the fitted dose curve at least 0.9, where 1 is the maximum; inactive means score below 0.9.

assay: ATG_Sox_CIS: Attagene CIS-FACTORIAL HepG2 Assay for human SRY-box transcription factor (SOX) (AID 2282960); conditions: HepG2 Attagene cis-factorial SOX reporter, mRNA; actives raise or lower the signal
Procedure: ATG_CIS is a cell-based, multiplexed-readout assay that uses HepG2, a human liver cell line, with measurements taken at 24 hours after chemical dosing in a 24-well plate.ATG_Sox_CIS is one of 52 assay component(s) measured or calculated from the ATG_CIS assay. It is designed to make measurements of mRNA induction, a form of inducible reporter, as detected with fluorescence intensity signals by Reverse transcription polymerase chain reaction (RT-PCR) and Capillary electrophoresis technology.Data from the assay component ATG_Sox_CIS was analyzed into 1 assay endpoint. This assay endpoint, ATG_Sox_CIS, was analyzed with bidirectional fitting relative to DMSO as the negative control and baseline of activity. Using a type of inducible reporter, measures of mRNA for gain or loss-of-signal activity can be used to understand the reporter gene at the transcription factor-level as they relate to the gene SOX1. Furthermore, this assay endpoint can be referred to as a primary readout, because this assay has produced multiple assay endpoints where this one serves a reporter gene function. To generalize the intended target to other relatable targets, this assay endpoint is annotated to the dna binding intended target family, where the subfamily is HMG box protein.
Human liver HepG2 cells are transiently transfected with multiple reporter transcription units (MRTUs) in 6-well plates using FuGene 6 reagent (Roche; 3 ml FuGene/1 mg DNA). The MRTU constructs are regulated by a cis-regulating element (promoter). […] A major difference between the CIS and TRANS system is that in CIS activities of endogenous TFs are measured, whereas the TRANS assay evaluates changes in activities of exogenous, chimeric NR-Gal4 proteins. […] At the end of 24 hour incubation, total RNA was isolated using TriZol reagent (Invitrogen). The isolated RNA is then reverse-transcribed using oligo(dT) primer and Mo-MLV reverse transcriptase (Invitrogen) with DNAse I (Ambion) treatment for 30 min. The one-tenth of the produced cDNA was amplified by PCR using Taq DNA polymerase (Invitrogen) and two reporter sequence-specific primers. The PCR products were fluorescently labeled by primer extension with 6-arboxyfluorescein (6-FAM) 5'-labeled reporter sequence-specific primer (2 min at 95 C, 20 s at 68 C and 10 min at 72 C) and these products were digested with 5U of HpaI (New England Biolabs) for 2h at 37 C. The fragments were purified using Qiaquick PCR columns (Qiagen), analyzed on an ABI 3130xL genetic analyzer (Applied Biosystems) with peak positions identified by using a set of X-rhodamine (ROX)-labeled MapMarker1000 molecular weight standards (BioVentures). The raw capillary electrophoresis data was processed using Attagraph software (Attagene).

SMILES	outcome	AC50
O=C=Nc1ccccc1	inactive	
CCCCOC(=O)CCC(=O)OCCCC	inactive	
CC1(C)C(=O)NC(=O)NC1=O	inactive	
S=c1[nH]c2ccccc2[nH]1	inactive	
Cc1cc(C)c(C2=C(OC(=O)CC(C)(C)C)C3(CCCC3)OC2=O)c(C)c1	inactive	
CCNCC	inactive	
CN1C(=O)CCS(=O)(=O)C1c1ccc(Cl)cc1 (stereo not given)	inactive	
Oc1ccc(C2(c3ccc(O)cc3)c3ccccc3-c3ccccc32)cc1	inactive	
CC(Cc1ccc(C(C)(C)C)cc1)CN1C[C@@H](C)O[C@@H](C)C1 (stereo not given in full)		24.7 µM (active)
N#Cc1cccc(C#N)c1	inactive	
[Cl-].[Cl-].[Cl-].[Yb+3]	inactive	
CC(C)CCCCCCCOC(=O)c1ccccc1C(=O)OCCCCCCCC(C)C	inactive	
Clc1ccc(-c2ccccc2)cc1	inactive	
ClC1=C(Cl)[C@]2(Cl)[C@@H]3[C@@H](Cl)[C@H](Cl)C[C@@H]3[C@@]1(Cl)C2(Cl)Cl	inactive	
O=C(NC(=O)c1c(F)cccc1F)Nc1ccc(Oc2ccc(C(F)(F)F)cc2Cl)cc1F	inactive	
Oc1cc(Cl)ccc1Cl	inactive	
CC1CCC(=O)O1 (stereo not given)	inactive	
CCC(C)(C)O	inactive	
[Cl][Sb]([Cl])[Cl]	inactive	
CC(=O)c1cc2c(cc1C)C(C)(C)C(C)CC2(C)C (stereo not given)	inactive	

SMILES	outcome	AC50
CCOC(=O)NC(=S)Nc1ccccc1NC(=S)NC(=O)OCC	inactive	
CC1OC(C)OC(C)O1 (stereo not given)	inactive	
Nc1ccc(Cl)c(Cl)c1	inactive	
O=C1C=CC(=O)C=C1	inactive	
COc1cc(OC)c(OC)cc1C=O	inactive	
C=CCc1ccc(OC(=O)Cc2ccccc2)c(OC)c1	inactive	
CN(C)N	inactive	
CCC[N+](=O)[O-]	inactive	
CC(C)(C)C(O)C(Oc1ccc(-c2ccccc2)cc1)n1cncn1 (stereo not given)	inactive	
Nc1ccc([N+](=O)[O-])cc1N	inactive	
CC(C)(c1cc(Cl)c(O)c(Cl)c1)c1cc(Cl)c(O)c(Cl)c1	inactive	
[CH3][Sn]([CH3])([Cl])[Cl]	inactive	
N#CCCCl	inactive	
CCOP(O)OCC	inactive	
ClCC(Cl)Cl	inactive	
O=C(O)C(Br)Br	inactive	
O=[N+]([O-])C=Cc1ccccc1		20.1 µM (active)
O=C1Nc2ccc(Cl)cc2C(c2ccccc2)=NC1O (stereo not given)	inactive	
C#CC1(O)CCCCC1	inactive	
CC(O)CN(CC(C)O)CC(C)O (stereo not given)	inactive	
